Among the data in PubChem BioAssay (NCI) are growth values, retold here.

This is part of a sample that, as a whole, favours compounds with a hit. Of some 83,000 tested, about 20% had one in any assay.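 For each line, cells grew in 96-well plates with the test compound present at a single concentration for 48 hours.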 Values without a mark were called inactive. Activity calls are given as the source filed them. How the source made its calls: active means growth percent below 10; inactive means the rest.

Among the test systems are HCT-15 colon; HT29 colon; SNB-75 CNS; SNB-19 CNS; U251 CNS; PC-3 prostate; SK-MEL-5 melanoma; UACC-62 melanoma; LOX IMVI melanoma; SK-MEL-28 melanoma.
Assay in all cases: NCI-60 one-dose screen, 48 h (100 = growth as untreated, 0 = no growth, -100 = all killed)
Holding throughout (settings): 10 µM unless noted

For the compound `COc1ccc(C(=O)COc2ccc(/C=C3\Oc4ccccc4C3=O)cc2)cc1`, the growth is 96.8% in the assay with HCT-15 colon; 102% in the assay on HT29 colon; 89.7% in the assay with SNB-75 CNS; 90.9% with SNB-19 CNS; 97.4% with U251 CNS; 97.3% in the assay on PC-3 prostate. Moreover, the growth in the assay with SK-MEL-5 melanoma is 85.8%; with UACC-62 melanoma, 72.5%; with LOX IMVI melanoma, 92.6%; in the assay with SK-MEL-28 melanoma, 123%.

As for `Oc1c(CN2CCCC2)cc(COCc2ccc(Br)cc2)c2cccnc12`, the growth is -39.6% (active) in the assay on HCT-15 colon; 55% in the assay on HT29 colon; 24.5% with SNB-75 CNS; 23.2% in the assay with SNB-19 CNS; -7.1% (active) in the assay on U251 CNS; 14.4% in the assay with PC-3 prostate. In addition, the growth was -15.1% (active) in the assay with SK-MEL-5 melanoma, -22.4% (active) in the assay on UACC-62 melanoma, -14.1% (active) with LOX IMVI melanoma and 24.2% in the assay with SK-MEL-28 melanoma.

For the compound `CC(=O)OC[C@H]1OC(Sc2sc(C(=O)c3ccc(Br)cc3)c(N)c2-c2nc3ccccc3s2)[C@H](OC(C)=O)[C@@H](OC(C)=O)[C@@H]1OC(C)=O` (some centres undefined), the growth with HCT-15 colon is 59.8%; in the assay on HT29 colon, 63.1%; with SNB-75 CNS, -16.7% (active); with SNB-19 CNS, 75.2%; with U251 CNS it was 57.6%; with PC-3 prostate, 71.3%. In addition, the growth in the assay with SK-MEL-5 melanoma was 22.1%; in the assay with UACC-62 melanoma it was 89.3%; in the assay with LOX IMVI melanoma, 37.1%; in the assay with SK-MEL-28 melanoma, 70.7%.

Regarding `CCOC(CN=Cc1cc(C)c2[nH]c3ccccc3c2c1C)OCC`, the growth was 97.8% in the assay with HCT-15 colon; 108% in the assay on HT29 colon; 88.9% in the assay on SNB-75 CNS; 91.9% in the assay with SNB-19 CNS; 89.5% in the assay on U251 CNS; 101% in the assay with PC-3 prostate. Moreover, the growth was 105% with SK-MEL-5 melanoma, 71.3% with UACC-62 melanoma, 96.3% with LOX IMVI melanoma and 103% in the assay with SK-MEL-28 melanoma.

Consider `CCOC(=O)c1csc(NC(=O)COc2cccc(/C=C3\Oc4cc(OC)ccc4C3=O)c2)n1`, for which the growth in the assay with HCT-15 colon was 79.2%; with HT29 colon, 101%; with SNB-75 CNS, 78.4%; in the assay on SNB-19 CNS, 83.4%; with U251 CNS, 79.2%; in the assay on PC-3 prostate, 78.3%. The growth in the assay on SK-MEL-5 melanoma is 98.5%; in the assay with UACC-62 melanoma, 79%; in the assay with LOX IMVI melanoma, 66.7%; in the assay with SK-MEL-28 melanoma it was 119%.

As for `NC(=O)c1ccc[n+]([C@@H]2O[C@H](COP(=O)([O-])OP(=O)(O)OC[C@H]3O[C@@H](n4cnc5c(N)ncnc54)[C@H](O)[C@@H]3O)[C@@H](O)[C@H]2O)c1`, the growth with HCT-15 colon is 97.3%; in the assay on HT29 colon, 106%; in the assay on SNB-75 CNS, 104%; in the assay on SNB-19 CNS, 110%; in the assay on U251 CNS it was 99.5%; with PC-3 prostate it was 114%. For the same compound, the growth in the assay with SK-MEL-5 melanoma is 112%; with UACC-62 melanoma, 119%; with LOX IMVI melanoma, 92.9%; in the assay on SK-MEL-28 melanoma it was 103%.

Consider `Cc1cc(NCc2cc(Nc3ccnc4cc(Cl)ccc34)ccc2F)nc(N2CCSCC2)n1`, for which the growth is 1.94% (active) in the assay on HCT-15 colon; -27.3% (active) in the assay with HT29 colon; -31.7% (active) with SNB-75 CNS; 42.9% in the assay with SNB-19 CNS; -71.4% (active) with U251 CNS; 26.6% with PC-3 prostate. Also, the growth in the assay with SK-MEL-5 melanoma was -13.8% (active); in the assay with UACC-62 melanoma, -54.4% (active); in the assay with LOX IMVI melanoma it was -89.2% (active); with SK-MEL-28 melanoma it was -64.3% (active).

Turning to `CCN1C(=O)N(CC)C2C1NN=c1s/c(=C\c3cccs3)c(=O)n12` (centres undefined), the growth in the assay with HCT-15 colon is 16.5%; in the assay on HT29 colon, 60.2%; with SNB-75 CNS it was 16.6%; in the assay on SNB-19 CNS it was 37%; with U251 CNS, 19.8%; in the assay with SK-MEL-5 melanoma, -4.97% (active). The growth with UACC-62 melanoma was 38%; in the assay on LOX IMVI melanoma it was 23.1%; in the assay with SK-MEL-28 melanoma it was 58.3%.

Regarding `CCCCCc1nc2c(c3c1CCCC3)CCCC2`, the growth was 74.8% in the assay with HCT-15 colon; 55.4% in the assay on HT29 colon; 82.1% with SNB-75 CNS; 72.8% in the assay on SNB-19 CNS; 83.7% in the assay on U251 CNS; 64.9% with PC-3 prostate. In addition, the growth with SK-MEL-5 melanoma is 83.8%; with UACC-62 melanoma, 82.2%; in the assay with LOX IMVI melanoma, 88.3%; with SK-MEL-28 melanoma it was 100%.

For `Cc1ccc(Cl)cc1NC(=O)c1cc2ccccc2cc1O`, the growth in the assay with HCT-15 colon was 8.41% (active); with HT29 colon, 7.43% (active); in the assay with SNB-75 CNS, -14.3% (active); in the assay with SNB-19 CNS, 22.8%; in the assay on U251 CNS, 2.92% (active); in the assay on PC-3 prostate it was -12.6% (active). Further, the growth was -74.4% (active) in the assay with SK-MEL-5 melanoma, -11.5% (active) in the assay with UACC-62 melanoma, 3.41% (active) in the assay with LOX IMVI melanoma and 9.98% (active) in the assay on SK-MEL-28 melanoma.

Regarding `Cc1ccc(/C=C/c2c(C(=O)/C=C/c3ccc(Cl)cc3)c(C)nc3ccccc23)cc1`, the growth in the assay with HCT-15 colon is -39.9% (active); in the assay on HT29 colon it was 8.51% (active); with SNB-75 CNS, 68.8%; in the assay with SNB-19 CNS, -21.4% (active); in the assay with U251 CNS, -36.9% (active); in the assay on PC-3 prostate it was 11.6%. Besides, the growth in the assay with SK-MEL-5 melanoma was -40.6% (active); in the assay on UACC-62 melanoma it was -32.8% (active); with LOX IMVI melanoma it was -91% (active); in the assay on SK-MEL-28 melanoma, -55% (active).

For the compound `N#Cc1c(N)nc(NCCO)nc1-c1ccc(F)cc1`, the growth is 99.9% with HCT-15 colon; 95.9% in the assay with HT29 colon; 79.2% in the assay on SNB-75 CNS; 104% in the assay with SNB-19 CNS; 90.2% in the assay with U251 CNS; 92.9% with PC-3 prostate. The growth is 95% in the assay on SK-MEL-5 melanoma, 95% in the assay on UACC-62 melanoma, 90.8% in the assay on LOX IMVI melanoma and 112% in the assay with SK-MEL-28 melanoma.

In the case of `Cc1cccc(NC(=O)CSc2nc3ccccc3[nH]2)c1`, the growth in the assay with HCT-15 colon is 104%; in the assay on HT29 colon it was 122%; in the assay on SNB-75 CNS, 84.2%; with SNB-19 CNS it was 94.9%; with U251 CNS, 101%; in the assay with PC-3 prostate, 91%. In addition, the growth in the assay with SK-MEL-5 melanoma was 103%; in the assay with UACC-62 melanoma it was 85.1%; in the assay on LOX IMVI melanoma, 96.8%; with SK-MEL-28 melanoma, 101%.
